Measurements from PubChem BioAssay AID602313 (National Center for Advancing Translational Sciences (NCATS), 2012).
The whole screen tested about 390,000 compounds, of which about 760 (0.19%) were called active. Not shown: some 3% with an inconclusive outcome. Calls follow the shape of the dose curve; as a rule, active = well fitted inhibition curve with a large enough effect; inconclusive = small, poorly fitted or top-dose-only effect; inactive = flat fitted curve, though single readings scatter. The entries come from a sample that favours actives as a whole. A call without a number means that no potency is given here.

Test: qHTS for Inhibitors of Vif-A3F Interactions: qHTS; also: nearly all actives have a fitted effect of over 65% in size
Conditions: HeLa A3F-eYFP + Vif (tagged APOBEC3F with the HIV-1 protein that degrades it), YFP fluorescence increase; series mostly up to 46.1 µM
Source text: The recent discovery and characterization of host restriction factors, which provide a potent defense to invading retroviruses, has provided new targets for antiviral drug development. APOBEC3G (A3G) and APOBEC3F (A3F) are potent cytidine deaminases that block HIV-1 replication; HIV-1 expresses the Vif protein, which counteracts A3G and A3F by binding to them and inducing their proteasomal degradation. The Vif-A3G and Vif-A3F interactions provide two potential targets for development of small molecules which can interfere with the ability of Vif to degrade A3G or A3F. […] To identify inhibitors that can interfere with Vif mediated degradation of A3G and A3F, we have developed Hela cell lines that stably express A3G or A3F tagged with eYFP at the C-terminal end (A3G-eYFP or A3F-eYFP, respectively) and Vif. In the absence of an inhibitor, Vif induces degradation of A3G-eYFP and A3F-eYFP, and the cells are not fluorescent. In the presence of an inhibitor, it is expected that Vif will be unable to degrade A3G-eYFP and/or A3F-eYFP, resulting in an increase in yellow fluorescence. In this assays Vif A3F was screened against the Molecular Library Small Molecule Repository (MLSMR). NIH Chemical Genomics Center [NCGC] NIH Molecular Libraries Probe Centers Network [MLPCN] MLPCN Grant: MH093245 Assay Submitter (PI): Vinay Pathak, National Cancer Institute
5 uL of 700 cells/well of A3F-YFP cells are dispensed into black, clear bottom plates. The plates are incubated overnight at 37 deg C. 23 nL of compounds are added by pintool. The plates are incubated overnight at 37 deg C and then read on the TTP Acumen (Ex 488/ Em 500-530).
Potency is read from the fitted curve at half-maximal effect.

Row | SMILES | Potency
1 | COc1ccc(Nc2ncc(C(=O)Nc3cc(C)ccc3OC)c3ccccc23)cc1 | inactive
2 | COc1ccccc1NC(=O)CSc1oc(-c2ccco2)nc1S(=O)(=O)c1ccc(Br)cc1 | inactive
3 | Cc1ccc(NC2=C(c3ccc(C(F)(F)F)cc3)C(=O)c3ccccc32)cc1F | inactive
4 | Cc1cc(=O)n(CC(=O)Nc2cccc([N+](=O)[O-])c2)c(-n2nc(C)cc2C)n1 | inactive
5 | Cc1nc2c(-c3ccccc3)c(C)nn2c(C)c1CCC(=O)NCCc1ccccc1 | inactive
6 | Cc1ccc(CSc2nc3cccnc3n2Cc2ccc(C(=O)NC3CC3)cc2)cc1 | inactive
7 | Cc1nnc(NCc2ccccc2)c2c1nnn2Cc1ccc(F)cc1 | inactive
8 | COC(=O)c1c(NC(=O)c2cc(=O)c3c(C)cc(C)cc3o2)sc2c1CCCC2 | inactive
9 | COc1ccc(Cl)cc1S(=O)(=O)N1CCC(c2ccncc2)CC1 | inactive
10 | COc1ccc(-c2nc3cnccn3c2NC(C)(C)CC(C)(C)C)cc1O | inactive
11 | Cc1cc(C(=O)Nc2cccc(C(F)(F)F)c2)c2c(C)nn(-c3cccc(F)c3)c2n1 | inactive
12 | CCOC(=O)c1c(N)n(-c2cccc(C)c2C)c2nc3ccccc3nc12 | inactive
13 | Cc1ccc(C(=O)C(=S)N2CCOCC2)cc1 | inactive
14 | CCCCn1c(N)c(N(CCC(C)C)C(=O)c2ccc([N+](=O)[O-])o2)c(=O)[nH]c1=O | 10 µM (active)
15 | Fc1ccc(-c2nn(-c3ccccc3Cl)c3c2cnc2ccccc23)cc1 | inactive
16 | CCOC(=O)c1nnn(CC(=O)Nc2cccc(F)c2)c1C(=O)OCC | inactive
17 | Cn1c(C(=O)Nc2cccc(C(F)(F)F)c2)cc2c(=O)n3ccccc3nc21 | inactive
18 | O=C(NCCc1csc(-c2ccc(C(F)(F)F)cc2)n1)C(=O)Nc1ccc(F)c(Cl)c1 | inactive
19 | Fc1ccc(CNc2nc3ccccc3n3nnnc23)cc1 | 7.94 µM (active)
20 | CCOc1ccc(NC(=O)c2c(NC(=O)Cc3ccccc3)sc3c2CCCCC3)cc1 | inactive
21 | CCCn1c(=N)c(C(=O)NCc2ccccc2)cc2c(=O)n3cccc(C)c3nc21 | inactive
22 | Cc1nn2c(=O)cc(COC(=O)CNC(=O)c3ccc(F)cc3)nc2s1 | inactive
23 | O=C(CSc1oc(-c2ccco2)nc1S(=O)(=O)c1ccccc1)c1ccc(Cl)cc1 | inactive
24 | O=c1cc(COc2cccc(C(F)(F)F)c2)nc2sc3c(n12)CCCC3 | inactive
25 | CCCCOC(=O)/C(C#N)=C/c1ccc(-c2cccc(C(F)(F)F)c2)o1 | inactive
26 | CCCOC(=O)c1c(NC(=O)c2cc3nc(-c4ccc(OC)cc4)cc(C(F)(F)F)n3n2)sc2c1CCCC2 | inactive
27 | Fc1ccc(CN2CCc3nc(Nc4ccccc4)ncc3C2)cc1F | inactive
